Experiment in all cases: NCI-60 one-dose screen, 48 h (100 = growth as untreated, 0 = no growth, -100 = all killed)
One assay concerns T-47D breast. The settings on record: 10 µM unless noted.
The subject of another assay is BT-549 breast. The conditions noted are these: 10 µM unless noted.
The next assay relates to MDA-MB-435 melanoma. The conditions noted are these: 10 µM unless noted.
The subject of a further assay is SW-620 colon. The conditions noted are these: 10 µM unless noted.
The test system of another assay is MCF7 breast. The settings on record: 10 µM unless noted.
In another assay the test system is HCT-116 colon. The settings on record: 10 µM unless noted.
The test system of the next assay is HCC-2998 colon. The conditions noted are these: 10 µM.
The test system of a further assay is KM12 colon. The settings on record: 10 µM unless noted.

Compounds without any hit were thinned out: in the full panel of roughly 83,000, 20% have a hit.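 Values shown are percent growth following 48 h exposure of cells in 96-well plates to a single concentration of compound; below 10 was considered active.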 Unmarked numbers belong to inactive results. Calls of active or inactive are those of the source.

For `Cc1cc2c(-c3nc4ccccn4c3NC3CCCCC3)c(O)c(O)cc2c(O)c1-c1c(C)cc2c(-c3nc4ccccn4c3NC3CCCCC3)c(O)c(O)cc2c1O`, the growth is 11.9% in the assay on T-47D breast; 30.1% in the assay with BT-549 breast; 27.5% with MDA-MB-435 melanoma; 28.9% in the assay on SW-620 colon; 43% in the assay on MCF7 breast; 14.2% with HCT-116 colon. The growth in the assay on HCC-2998 colon is 46.2%; in the assay on KM12 colon, 29.6%.

Regarding `Cc1nn(-c2nc3ccccc3[nH]2)c2c1C(c1ccc(O)cc1)CC(=O)N2` (stereo not given), the growth with T-47D breast is 88.7%; in the assay on BT-549 breast, 92.7%; with MDA-MB-435 melanoma it was 104%; with SW-620 colon it was 93.5%; in the assay with MCF7 breast it was 109%; in the assay with HCT-116 colon it was 101%. Also, the growth was 123% in the assay on HCC-2998 colon and 60.3% in the assay with KM12 colon.

Regarding `O=C1CC(c2ccc(Cl)cc2)c2ncn(-c3cccc(Cl)c3)c2N1` (stereo not given), the growth in the assay with T-47D breast is 68.7%; with BT-549 breast, 52.5%; in the assay with MDA-MB-435 melanoma it was -16.8% (active); with SW-620 colon, 26%; in the assay on MCF7 breast, 61.2%; in the assay with HCT-116 colon, 19.1%. For the same compound, the results for the growth with HCC-2998 colon and with KM12 colon were 77.4% and 54.1%, respectively.

On to `CN1CCN(c2ccc(C(=O)Nc3n[nH]c4ccc(Cc5cc(F)cc(F)c5)cc34)c(NC3CCOCC3)c2)CC1`, for which the growth in the assay on T-47D breast is -65.6% (active); in the assay with BT-549 breast, 10.6%; in the assay with MDA-MB-435 melanoma, -86.5% (active); in the assay on SW-620 colon, -79.2% (active); in the assay with MCF7 breast it was -72% (active); with HCT-116 colon, -95.5% (active). Moreover, the values for the growth with HCC-2998 colon and with KM12 colon were -81.3% (active) and -72.5% (active), respectively.

As for `Cc1cc(O)c2c(c1)C1OC(=O)CCCCCN1C1=C2C(=O)c2cccc(OC3CC(O)C(O)C(C)O3)c2C1=O` (stereo not given), the growth in the assay on T-47D breast was 85.6%; in the assay on BT-549 breast it was 83.6%; in the assay on MDA-MB-435 melanoma, 13.1%; in the assay on SW-620 colon it was 99.9%; in the assay with MCF7 breast it was 17.7%; with HCT-116 colon, 24.5%. Besides, the growth in the assay on HCC-2998 colon is 73%; with KM12 colon, 83.4%.

Take `Cn1cc(-c2ncnc3ccc(-c4cnc(Cl)c(NS(C)(=O)=O)c4)cc23)c2ccccc21`: the growth with T-47D breast was -23.9% (active); in the assay with BT-549 breast, 4.5% (active); with MDA-MB-435 melanoma, 7.19% (active); in the assay on SW-620 colon, 21.3%; with MCF7 breast, 7.57% (active); in the assay with HCT-116 colon, 20.3%. Besides, the growth with HCC-2998 colon was 17.7%; with KM12 colon, 25.3%.

With `CC(C)(C)CC(C)(C)Nc1c(-c2c(O)c3ccccc3oc2=O)nc2c(Cl)cc(C(F)(F)F)cn12`, the growth in the assay on T-47D breast was 95.3%; in the assay with BT-549 breast, 78.7%; in the assay with MDA-MB-435 melanoma, 103%; with SW-620 colon, 102%; in the assay on MCF7 breast, 107%; with HCT-116 colon it was 70.4%. Further, the growth in the assay on HCC-2998 colon was 107%; in the assay on KM12 colon, 103%.

As to `Nc1c2c(c(O)c3c1=C(CO)C=N3)=NCCS2=O` (stereo not given), the growth with T-47D breast is -42.6% (active); in the assay on BT-549 breast it was -74.4% (active); in the assay with MDA-MB-435 melanoma it was -82.7% (active); with SW-620 colon, -18% (active); in the assay on MCF7 breast it was -50.6% (active); in the assay on HCT-116 colon, -49.3% (active). Further, the growth is -87.8% (active) in the assay on HCC-2998 colon and -27.7% (active) with KM12 colon.

In the case of `O=C(Cc1ccccc1)Nc1nnc(NC2CCN(c3nnc(NC(=O)Cc4ccccc4)s3)CC2)s1`, the growth was 84% with T-47D breast; 82% in the assay with BT-549 breast; 102% in the assay on MDA-MB-435 melanoma; 99.8% in the assay with SW-620 colon; 87.4% with MCF7 breast; 89.2% in the assay on HCT-116 colon. Besides, the growth with HCC-2998 colon is 101%; in the assay with KM12 colon, 59.2%.

With `CC(N)C(Cc1ccccc1)c1ccc(Cl)cc1` (stereo not given), the growth with T-47D breast is 75.5%; in the assay with BT-549 breast, 88.4%; in the assay on MDA-MB-435 melanoma, 94.1%; in the assay with SW-620 colon, 88.9%; in the assay with MCF7 breast it was 90.3%; in the assay on HCT-116 colon, 78.8%. Besides, the growth in the assay with HCC-2998 colon is 84.5%; in the assay with KM12 colon, 98.9%.

With `Cc1cc(N2CCOCC2)nc(N(CCNc2ccnc3cc(Cl)ccc23)Cc2cccs2)n1`, the growth with T-47D breast was -29.6% (active); in the assay on BT-549 breast it was -16.3% (active); with MDA-MB-435 melanoma, -1.4% (active); in the assay on SW-620 colon, 19.5%; in the assay on MCF7 breast it was 18.2%; in the assay with HCT-116 colon it was -25.1% (active). Besides, the results for the growth in the assay on HCC-2998 colon and in the assay on KM12 colon were -12.7% (active) and 26.4%, respectively.

Take `CN1CCN(c2nc(C3=C(c4c[nH]c5ccccc45)C(=O)NC3=O)c3ccccc3n2)CC1`: the growth in the assay on T-47D breast was 102%; with BT-549 breast, 91%; with MDA-MB-435 melanoma, 41.8%; in the assay on SW-620 colon it was 48.4%; in the assay on MCF7 breast, 95.1%; in the assay with HCT-116 colon, 32.4%. Also, the values for the growth in the assay on HCC-2998 colon and with KM12 colon were 19.2% and 36.1%, respectively.

With `Cc1ccc(NC(=O)c2ccc(CN3CC[C@H](N(C)C)C3)c(C(F)(F)F)c2)cc1Nc1nccc(-c2cncnc2)n1`, the growth was -58.9% (active) in the assay with T-47D breast; 35.9% in the assay on BT-549 breast; -18.3% (active) in the assay on MDA-MB-435 melanoma; 8.15% (active) with SW-620 colon; 7.04% (active) with MCF7 breast; -17.4% (active) in the assay with HCT-116 colon. For the same compound, the growth is -22.7% (active) with HCC-2998 colon and 10.4% in the assay on KM12 colon.

Consider `COC(=O)[C@]12CC[C@@H](C)[C@H](C)[C@@H]1C1=CC[C@@H]3[C@@]4(C)C(C#N)=CC(C)=C4CC[C@@]3(C)[C@]1(C)CC2`, for which the growth in the assay with T-47D breast was 68.2%; in the assay on BT-549 breast, 98.7%; with MDA-MB-435 melanoma, 88.1%; in the assay on SW-620 colon, 87.2%; with MCF7 breast it was 90.1%; with HCT-116 colon it was 68.4%. In addition, the figures for the growth with HCC-2998 colon and in the assay on KM12 colon were 80% and 84.6%, respectively.

Take `CN(N)c1nc2sc3c(c2c(=O)[nH]1)CCCC3`: the growth in the assay with T-47D breast was 76.6%; in the assay with BT-549 breast it was 91.2%; with MDA-MB-435 melanoma, 97.1%; in the assay with SW-620 colon, 101%; in the assay on MCF7 breast, 83.4%; in the assay with HCT-116 colon it was 94.9%. Further, the growth in the assay with HCC-2998 colon is 96%; in the assay on KM12 colon, 95.7%.

The values are drawn from PubChem BioAssay (NCI).
